Measurements as given in the supplement of paper PMC3545927.
This is one part of the list. No count for the full screen is at hand.

B1: FS-2981 (peptide)
chain: CARKSRPNASAGNASASA
B2: FS-2269 (peptide)
chain: CARKKRQVPYAGNASASA
B3: FS-1957 (peptide)
chain: CARKKRSEYYAGNASASA
B4: FS-3195 (peptide)
chain: CARKSRSKSKAGNASASA
B5: FS-1958 (peptide)
chain: CARKKRSQTYAGNASASA
B6: FS-3224 (peptide)
chain: CARKSRSPHNAGNASASA
B7: HC302 (peptide)
chain: CASVFLVGQLAGNASASA
B8: CS5 (peptide)
chain: CAGDEVDGAGAGNASASA
B9: HC1343 (peptide)
chain: CATTTSSEPAAGNASASA
B10: HC2025 (peptide)
chain: CAVVLCSMSYAGNASASA
B11: HC777 (peptide)
chain: CAGSGKSTKVAGNASASA
B12: HC808 (peptide)
chain: CATYGKFLADAGNASASA
B13: HC1461 (peptide)
chain: CAKLPLAVMGAGNASASA
B14: HC1616 (peptide)
chain: CAKLGVPPLRAGNASASA
B15: FS-1827 (peptide)
chain: CARKKRISANAGNASASA
B16: FS-2878 (peptide)
chain: CAQKKRSAQYAGNASASA
B17: FS-2036 (peptide)
chain: CARKKRSAQNAGNASASA
B18: FS-1374 (peptide)
chain: CALTARFRRGAGNASASA
B19: FS-3104 (peptide)
chain: CARTGRQVLGAGNASASA
B20: FS-1483 (peptide)
chain: CARTDRCRRGAGNASASA
B21: FS-250 (peptide)
chain: CAIHARFRRGAGNASASA
B22: FS-883 (peptide)
chain: CATREAFRRGAGNASASA
B23: HC815 (peptide)
chain: CAAYDIIICDAGNASASA
B24: HC1107 (peptide)
chain: CAVVGVVCAAAGNASASA
B25: HC618 (peptide)
chain: CAVQGLLRFCAGNASASA
B26: FS-1016 (peptide)
chain: CAIRKRDRRGAGNASASA
B27: FS-1344 (peptide)
chain: CAIIKRSRRGAGNASASA
B28: HC1164 (peptide)
chain: CAPFVSCQRGAGNASASA
B29: FS-547 (peptide)
chain: CALASRRYRGAGNASASA
B30: FS-2408 (peptide)
chain: CAIIKRSAWEAGNASASA
B31: TR2 (peptide)
chain: CAGVPRSFRGAGNASASA
B32: FS-816 (peptide)
chain: CALARRSRRGAGNASASA
B33: FS-67 (peptide)
chain: CAPANRSRRGAGNASASA
B34: HC11 (peptide)
chain: CAMEEKSQHLAGNASASA
B35: HC59 (peptide)
chain: CATTPQSGSWAGNASASA
B36: HC440 (peptide)
chain: CAGFTKVCGAAGNASASA
B37: HC265 (peptide)
chain: CANSSIVYEAAGNASASA
B38: HC2216 (peptide)
chain: CAEVVTSGWVAGNASASA
B39: HC1031 (peptide)
chain: CARQAEVIAPAGNASASA
B40: HC1836 (peptide)
chain: CAGTPCSGSWAGNASASA
B41: NG4 (peptide)
chain: CAGRGRGGGGAGNASASA
B42: FS-333 (peptide)
chain: CAGRGRERRWAGNASASA
B43: FS-1799 (peptide)
chain: CARVARVAREAGNASASA
B44: HC1494 (peptide)
chain: CAPQARVAIKAGNASASA
B45: FS-1938 (peptide)
chain: CARVARVRGGAGNASASA
B46: FS-332 (peptide)
chain: CAGRERMAREAGNASASA
B47: FS-2193 (peptide)
chain: CARVARHAAPAGNASASA
B48: FS-2616 (peptide)
chain: CARVDRDVAPAGNASASA
B49: HC664 (peptide)
chain: CAGREILLGPAGNASASA
B50: FS-222 (peptide)
chain: CADFERKAREAGNASASA

Molecular target: furin, P09958
Sequence (P09958 whole entry): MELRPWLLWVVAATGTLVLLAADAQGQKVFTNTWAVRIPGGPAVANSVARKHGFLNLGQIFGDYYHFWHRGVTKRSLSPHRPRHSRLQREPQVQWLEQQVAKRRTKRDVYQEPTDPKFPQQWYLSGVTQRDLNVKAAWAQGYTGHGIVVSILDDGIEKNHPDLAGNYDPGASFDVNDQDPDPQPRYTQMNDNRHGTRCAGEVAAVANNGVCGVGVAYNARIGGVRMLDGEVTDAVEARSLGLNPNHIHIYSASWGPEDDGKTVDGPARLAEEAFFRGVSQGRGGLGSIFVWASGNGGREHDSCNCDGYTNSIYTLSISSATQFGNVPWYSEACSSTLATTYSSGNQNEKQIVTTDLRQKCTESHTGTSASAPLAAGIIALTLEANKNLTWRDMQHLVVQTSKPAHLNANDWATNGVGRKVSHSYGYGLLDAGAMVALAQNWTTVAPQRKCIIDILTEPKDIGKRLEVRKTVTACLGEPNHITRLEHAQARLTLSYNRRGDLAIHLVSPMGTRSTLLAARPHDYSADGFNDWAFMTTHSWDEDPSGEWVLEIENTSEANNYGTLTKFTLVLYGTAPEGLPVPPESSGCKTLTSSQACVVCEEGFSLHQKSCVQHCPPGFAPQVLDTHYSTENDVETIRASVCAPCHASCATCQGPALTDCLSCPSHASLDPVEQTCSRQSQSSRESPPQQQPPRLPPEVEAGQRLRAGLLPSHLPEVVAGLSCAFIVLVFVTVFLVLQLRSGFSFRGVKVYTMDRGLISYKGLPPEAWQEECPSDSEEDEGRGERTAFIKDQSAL
Assay: furin cleavage Z-score vs untreated control; higher = more cleavage, active = 3.5 or more, inactive = 1 or less, 8 variable residues between constant flanks
How it was run: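 Cleavage by purified furin was measured on 8-mer peptides fused to a cDNA oligonucleotide and held on magnetic beads by their N-terminus. Reactions (0.01 ml, 1:10 enzyme:substrate) ran 7.5, 15 or 30 min in 50 mM HEPES pH 7.5 with CaCl2 and NaCl. Released DNA was adapter-tagged by PCR and sequenced, with read counts giving abundance. Log counts versus furin-free reactions were lowess-adjusted and scaled by median absolute deviation to give the cleavage Z-score.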

Sequence | furin cleavage Z-score (7.5 min) | furin cleavage Z-score (15 min) | furin cleavage Z-score (30 min)
B1 | 0.905 (inactive) | -0.37 (inactive) | -0.749 (inactive)
B2 | 7.32 (active) | 7.2 (active) | 5.84 (active)
B3 | 5.84 (active) | 8.3 (active) | 8.52 (active)
B4 | 1.71 | 0.576 (inactive) | 0.352 (inactive)
B5 | 8.08 (active) | 10.2 (active) | 9.02 (active)
B6 | 7.07 (active) | 8.27 (active) | 8.28 (active)
B7 | -1.01 (inactive) | 0.196 (inactive) | -1.15 (inactive)
B8 | -1.72 (inactive) | -1.16 (inactive) | -2.65 (inactive)
B9 | 0.91 (inactive) | 0.314 (inactive) | 0.501 (inactive)
B10 | -0.0785 (inactive) | 0.317 (inactive) | -1.45 (inactive)
B11 | -0.846 (inactive) | -1.25 (inactive) | -0.383 (inactive)
B12 | -0.371 (inactive) | 0.314 (inactive) | -0.318 (inactive)
B13 | -1.04 (inactive) | 0.392 (inactive) | -1.13 (inactive)
B14 | -0.0832 (inactive) | -1.53 (inactive) | 0.294 (inactive)
B15 | 0.255 (inactive) | 0.21 (inactive) | -0.0863 (inactive)
B16 | 0.0672 (inactive) | 0.984 (inactive) | 2.02
B17 | 11.7 (active) | 14 (active) | 8.93 (active)
B18 | 10.8 (active) | 12 (active) | 9.56 (active)
B19 | 0.169 (inactive) | -0.821 (inactive) | -1.11 (inactive)
B20 | 7.57 (active) | 8.52 (active) | 8.04 (active)
B21 | 11.1 (active) | 12.1 (active) | 9.69 (active)
B22 | -0.796 (inactive) | -0.878 (inactive) | -1.14 (inactive)
B23 | -1.2 (inactive) | -0.574 (inactive) | -0.848 (inactive)
B24 | 0.556 (inactive) | -0.0757 (inactive) | -0.152 (inactive)
B25 | -0.0765 (inactive) | 0.463 (inactive) | -0.436 (inactive)

Sequence | furin cleavage Z-score (7.5 min) | furin cleavage Z-score (15 min) | furin cleavage Z-score (30 min)
B26 | 12 (active) | 13.2 (active) | 9.35 (active)
B27 | 6.89 (active) | 7.38 (active) | 7.28 (active)
B28 | 0.755 (inactive) | 0.834 (inactive) | -0.509 (inactive)
B29 | -0.863 (inactive) | -0.493 (inactive) | -0.101 (inactive)
B30 | -0.767 (inactive) | -0.224 (inactive) | -0.00284 (inactive)
B31 | 0.299 (inactive) | -0.905 (inactive) | -1.74 (inactive)
B32 | 7.83 (active) | 7.63 (active) | 6.48 (active)
B33 | 10.1 (active) | 11.8 (active) | 9.38 (active)
B34 | 0.661 (inactive) | -0.101 (inactive) | 0.52 (inactive)
B35 | -0.528 (inactive) | -0.454 (inactive) | -0.569 (inactive)
B36 | 0.851 (inactive) | 0.701 (inactive) | -1.33 (inactive)
B37 | 0.639 (inactive) | -1.3 (inactive) | -0.329 (inactive)
B38 | 0.374 (inactive) | -0.391 (inactive) | -0.0659 (inactive)
B39 | 0.765 (inactive) | 1.4 | -0.146 (inactive)
B40 | -0.934 (inactive) | -0.454 (inactive) | -1.18 (inactive)
B41 | 0.497 (inactive) | -0.137 (inactive) | 0.673 (inactive)
B42 | 6.35 (active) | 9.27 (active) | 8.33 (active)
B43 | 7.74 (active) | 5.71 (active) | 5.82 (active)
B44 | 0.98 (inactive) | -0.346 (inactive) | 1.74
B45 | -0.221 (inactive) | -0.337 (inactive) | -1.51 (inactive)
B46 | 5.27 (active) | 6.35 (active) | 5.57 (active)
B47 | 7.61 (active) | 8.49 (active) | 8.42 (active)
B48 | 0.776 (inactive) | -0.0435 (inactive) | 0.369 (inactive)
B49 | -0.781 (inactive) | -0.532 (inactive) | 0.339 (inactive)
B50 | 0.924 (inactive) | 0.123 (inactive) | 0.387 (inactive)
